Assay results published in PubChem BioAssay (NCATS).
Results filed as inconclusive are left out. The source made the active and inactive calls. Calls come from the whole dose curve; as a rule, active = well fitted cell-killing curve with a large enough effect; inconclusive = small, poorly fitted or top-dose-only effect, or effect the other way; inactive = flat fitted curve, though single readings scatter.

What was measured:
Test in all cases: Primary qHTS to identify gynecologic anti-cancer compounds using libraries of approved drugs and bioactive compounds (AID 1345084); note: nearly all actives have a fitted effect of over 55% in size
[1] = system: C33A; conditions: Gynecologic cancer cell panel viability, ATPlite luminescence, 48 h; series mostly up to 57.5 µM
Method in brief: (§1)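 ATP-based viability (ATPlite), 1,000 cells/well, 16 h pre-incubation, 48 h compound at 37 C, 5% CO2, 15 min RT before read.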

[2] = system: CAOV3; conditions: Gynecologic cancer cell panel viability, ATPlite luminescence, 48 h; series mostly up to 57.5 µM
Method in brief: as §1

[3] = system: Es-2; conditions: Gynecologic cancer cell panel viability, ATPlite luminescence, 48 h; series mostly up to 57.5 µM
Method in brief: as §1

[4] = system: HeLa; conditions: Gynecologic cancer cell panel viability, ATPlite luminescence, 48 h; series mostly up to 57.5 µM
Method in brief: as §1

[5] = system: Hek293T; conditions: Gynecologic cancer cell panel viability, ATPlite luminescence, 48 h, control line for the selectivity index; series mostly up to 57.5 µM
Method in brief: as §1

[6] = system: JEG-3; conditions: Gynecologic cancer cell panel viability, ATPlite luminescence, 48 h; series mostly up to 57.5 µM
Method in brief: as §1

[7] = system: OV90; conditions: Gynecologic cancer cell panel viability, ATPlite luminescence, 48 h; series mostly up to 57.5 µM
Method in brief: as §1

[8] = system: PA-1; conditions: Gynecologic cancer cell panel viability, ATPlite luminescence, 48 h; series mostly up to 57.5 µM
Method in brief: as §1

[9] = system: SKOV3; conditions: Gynecologic cancer cell panel viability, ATPlite luminescence, 48 h; series mostly up to 57.5 µM
Method in brief: as §1

[10] = system: Tov-21-G; conditions: Gynecologic cancer cell panel viability, ATPlite luminescence, 48 h; series mostly up to 57.5 µM
Method in brief: as §1

[11] = system: Tov112D; conditions: Gynecologic cancer cell panel viability, ATPlite luminescence, 48 h; series mostly up to 57.5 µM
Method in brief: as §1

[12] = system: CASKI; conditions: Gynecologic cancer cell panel viability, ATPlite luminescence, 48 h; series mostly up to 57.5 µM
Method in brief: as §1
% is set by controls: 0 for no effect and ±100 for the full control effect.

Cc1c(F)cc(C(=O)NC2CC2)cc1-c1c(F)cn2c(C(C)(C)C)nnc2c1F
inactive: Potency [1] | Potency [2] | Potency [3] | Potency [4] | Potency [5] | Potency [6] | Potency [7] | Potency [8] | Potency [9] | Potency [10] | Potency [11]

O=C(NCc1ccccn1)Nc1nnc(-c2ccco2)o1
inactive: Potency [1] | Potency [12] | Potency [3] | Potency [4] | Potency [5] | Potency [6] | Potency [7] | Potency [8] | Potency [9] | Potency [10] | Potency [11]

CC12CCC(C(OC3OC(COC4OCC(O)(CO)C4O)C(O)C(O)C3O)C1)C(C)(C)O2 (stereo not given)
inactive: Potency [1] | Potency [12] | Potency [3] | Potency [4] | Potency [5] | Potency [6] | Potency [7] | Potency [8] | Potency [9] | Potency [10] | Potency [11]

C=C1C(OC2OCC(O)C(O)C2O)CC2C(C)(C)C(O)CCC2(C)C1CC/C(C)=C\CO (stereo not given)
inactive: Potency [1] | Potency [12] | Potency [3] | Potency [4] | Potency [5] | Potency [6] | Potency [7] | Potency [8] | Potency [9] | Potency [10] | Potency [11]

COC(=O)C1(C)CCC2(C(=O)O)CCC3(C)C(=CCC4C5(C)CC(O)C(OC6OCC(O)C(O)C6O)C(C)(CO)C5CCC43C)C2C1 (stereo not given)
inactive: Potency [1] | Potency [12] | Potency [3] | Potency [4] | Potency [5] | Potency [6] | Potency [7] | Potency [8] | Potency [9] | Potency [10] | Potency [11]

C=CC1C(OC2OC(CO)C(O)C(O)C2O)OC=C2C(=O)N3C(C(=O)O)Cc4c([nH]c5ccccc45)C3CC21 (stereo not given)
inactive: Potency [1] | Potency [12] | Potency [3] | Potency [4] | Potency [5] | Potency [6] | Potency [7] | Potency [8] | Potency [9] | Potency [10] | Potency [11]

COc1ccc2nc(S(=O)(=O)Cc3ncc(C)c(OC)c3C)[nH]c2c1
inactive: Potency [1] | Potency [12] | Potency [3] | Potency [4] | Potency [5] | Potency [6] | Potency [7] | Potency [8] | Potency [9] | Potency [10] | Potency [11]

COc1ccc(CC2NCCc3c2[nH]c2ccc(C)cc32)cc1OC (stereo not given)
inactive: Potency [1] | Potency [12] | Potency [3] | Potency [4] | Potency [5] | Potency [6] | Potency [7] | Potency [8] | Potency [9] | Potency [10] | Potency [11]

CC(=O)O[C@@H]1[C@H](O[C@@H]2O[C@@H](CO)[C@H](O)[C@H]2O)[C@@H](O[C@@H]2O[C@@H](C)[C@H](O[C@@H]3OC[C@@H](O)[C@H](O)[C@H]3O)[C@@H](O)[C@H]2O)[C@H](OC(=O)[C@]23CCC(C)(C)C[C@H]2C2=CCC4[C@@]5(C)CC[C@H](O[C@@H]6O[C@H](C(=O)O)[C@@H](O)[C@H](O)[C@H]6O[C@@H]6O[C@H](CO)[C@H](O)[C@H](O)[C@H]6O)[C@@](C)(C=O)C5CC[C@@]4(C)[C@]2(C)CC3)O[C@@H]1C (stereo not given in full)
inactive: activity change, negative = cytotoxicity [1] 4.84% [at 6.55 µM] | activity change, negative = cytotoxicity [12] 4.57% [at 6.55 µM] | activity change, negative = cytotoxicity [3] 4.09% [at 6.55 µM] | activity change, negative = cytotoxicity [4] 11.1% [at 6.55 µM] | activity change, negative = cytotoxicity [5] 2.65% [at 6.55 µM] | activity change, negative = cytotoxicity [6] 11.6% [at 6.55 µM] | activity change, negative = cytotoxicity [7] 12.8% [at 6.55 µM] | activity change, negative = cytotoxicity [8] 11.1% [at 6.55 µM] | activity change, negative = cytotoxicity [9] 0% [at 6.55 µM] | activity change, negative = cytotoxicity [10] 4.85% [at 6.55 µM] | activity change, negative = cytotoxicity [11] 12.7% [at 6.55 µM]

O=C(O[C@H]1[C@@H]2C=CO[C@@H](O[C@@H]3O[C@H](CO)[C@@H](O)[C@H](O)[C@H]3O)[C@@H]2[C@@]2(CO)O[C@@H]12)c1ccccc1
inactive: Potency [1] | Potency [12] | Potency [3] | Potency [4] | Potency [5] | Potency [6] | Potency [7] | Potency [8] | Potency [9] | Potency [10] | Potency [11]

C[C@@H]1O[C@@H](O[C@H]2[C@H](O[C@H]3CC[C@@]4(C)C(CC[C@]5(C)C4CC=C4[C@@H]6CC(C)(C)CC[C@]6(C(=O)O[C@@H]6OC[C@H](O)[C@H](O)[C@H]6O[C@@H]6O[C@@H](C)[C@H](O[C@@H]7O[C@H](CO)[C@@H](O)[C@H](O)[C@H]7O)[C@H](O)[C@H]6O)[C@H](O)C[C@]45C)C3(C)C)O[C@H](CO)[C@@H](O[C@@H]3OC[C@@H](O)[C@H](O)[C@H]3O)[C@@H]2O)[C@H](O)[C@H](O)[C@H]1O (stereo not given in full)
inactive: activity change, negative = cytotoxicity [1] -7.19% [at 6.55 µM] | activity change, negative = cytotoxicity [12] 6.32% [at 6.55 µM] | activity change, negative = cytotoxicity [3] 0.0947% [at 6.55 µM] | activity change, negative = cytotoxicity [4] -17.4% [at 6.55 µM] | activity change, negative = cytotoxicity [5] 6.66% [at 6.55 µM] | activity change, negative = cytotoxicity [6] 5.72% [at 6.55 µM] | activity change, negative = cytotoxicity [7] 11.1% [at 6.55 µM] | activity change, negative = cytotoxicity [8] 4.23% [at 6.55 µM] | activity change, negative = cytotoxicity [9] -6.09% [at 6.55 µM] | activity change, negative = cytotoxicity [10] 2.71% [at 6.55 µM] | activity change, negative = cytotoxicity [11] -23.4% [at 6.55 µM]

COc1ccc(/C=C\C(=O)O)c(O[C@@H]2O[C@H](CO)[C@@H](O)[C@H](O)[C@H]2O)c1
inactive: Potency [1] | Potency [12] | Potency [3] | Potency [4] | Potency [5] | Potency [6] | Potency [7] | Potency [8] | Potency [9] | Potency [10] | Potency [11]

C[C@@H]1O[C@@H](O[C@H]2[C@H](O)[C@@H](O)[C@H](OC[C@H]3O[C@@H](OC(=O)[C@]45CCC(C)(C)C[C@H]4C4=CCC6[C@@]7(C)CC[C@H](O[C@@H]8OC[C@H](O)[C@H](O[C@@H]9O[C@H](CO)[C@@H](O)[C@H](O)[C@H]9O)[C@H]8O)[C@@](C)(CO)C7CC[C@@]6(C)[C@]4(C)CC5)[C@H](O)[C@@H](O)[C@@H]3O)O[C@@H]2CO)[C@H](O)[C@H](O)[C@H]1O (stereo not given in full)
inactive: activity change, negative = cytotoxicity [1] 0.512% [at 6.55 µM] | activity change, negative = cytotoxicity [12] -0.125% [at 6.55 µM] | activity change, negative = cytotoxicity [3] -1.94% [at 6.55 µM] | activity change, negative = cytotoxicity [4] 8.6% [at 6.55 µM] | activity change, negative = cytotoxicity [5] -5.57% [at 6.55 µM] | activity change, negative = cytotoxicity [6] 16.9% [at 6.55 µM] | activity change, negative = cytotoxicity [7] 13.6% [at 6.55 µM] | activity change, negative = cytotoxicity [8] 8.25% [at 6.55 µM] | activity change, negative = cytotoxicity [9] 11.5% [at 6.55 µM] | activity change, negative = cytotoxicity [10] 8.55% [at 6.55 µM] | activity change, negative = cytotoxicity [11] -0.716% [at 6.55 µM]

C[S+](CC[C@H](N)C(=O)[O-])C[C@H]1O[C@@H](n2cnc3c(N)ncnc32)[C@H](O)[C@@H]1O (stereo not given in full)
inactive: Potency [1] | Potency [12] | Potency [3] | Potency [4] | Potency [5] | Potency [6] | Potency [7] | Potency [8] | Potency [9] | Potency [10] | Potency [11]

CN(C)C(=O)NC1CCC(CCN2CCN(c3cccc(Cl)c3Cl)CC2)CC1 (stereo not given)
inactive: activity change, negative = cytotoxicity [1] 1.34% [at 11.6 µM] | activity change, negative = cytotoxicity [12] 13.5% [at 11.6 µM] | activity change, negative = cytotoxicity [3] 5.23% [at 11.6 µM] | activity change, negative = cytotoxicity [4] -0.835% [at 11.6 µM] | activity change, negative = cytotoxicity [5] 12% [at 11.6 µM] | activity change, negative = cytotoxicity [6] 8.74% [at 11.6 µM] | activity change, negative = cytotoxicity [7] 0.264% [at 11.6 µM] | activity change, negative = cytotoxicity [8] 1.34% [at 11.6 µM] | activity change, negative = cytotoxicity [9] 0.966% [at 11.6 µM] | activity change, negative = cytotoxicity [10] 4.37% [at 11.6 µM] | activity change, negative = cytotoxicity [11] 2.02% [at 11.6 µM]

NC(=O)C(CCC(F)(F)F)N(Cc1ccc(-c2ncon2)cc1F)S(=O)(=O)c1ccc(Cl)cc1 (stereo not given)
inactive: Potency [1] | Potency [12] | Potency [3] | Potency [4] | Potency [5] | Potency [6] | Potency [7] | Potency [8] | Potency [9] | Potency [10] | Potency [11]

CCOC(=O)C(CCc1ccccc1)NC1CSC(c2cccs2)CN(CC(=O)O)C1=O (stereo not given)
inactive: Potency [1] | Potency [12] | Potency [3] | Potency [4] | Potency [5] | Potency [6] | Potency [7] | Potency [8] | Potency [9] | Potency [10] | Potency [11]

CN[C@@H]1[C@H](O[C@H]2[C@H](O[C@@H]3[C@@H](O)[C@H](O)[C@@H](N=C(N)N)[C@H](O)[C@H]3N=C(N)N)O[C@@H](C)[C@]2(O)C=O)O[C@@H](CO)[C@H](O)[C@H]1O
inactive: Potency [1] | Potency [12] | Potency [3] | Potency [4] | Potency [5] | Potency [6] | Potency [7] | Potency [8] | Potency [9] | Potency [10] | Potency [11]

O=C1NC(Cc2ccccc2)C(=O)N2CCCC12 (stereo not given)
inactive: Potency [1] | Potency [12] | Potency [3] | Potency [4] | Potency [5] | Potency [6] | Potency [7] | Potency [8] | Potency [9] | Potency [10] | Potency [11]

O=C(O)COCCN1CCN([C@H](c2ccccc2)c2ccc(Cl)cc2)CC1
inactive: Potency [1] | Potency [12] | Potency [3] | Potency [4] | Potency [5] | Potency [6] | Potency [7] | Potency [8] | Potency [9] | Potency [10] | Potency [11]
